# Assays:
# Test in all cases: DAPPL (digital affinity profiling via proximity ligation, sequencing); 10 mM Tris-HCl pH 7.5, 50 mM NaCl, 1 mM DTT, 4% glycerol, room temperature, 30 min; GST-TFs on glutathione beads, 16-mer random dsDNA library, 0.1% formaldehyde crosslink after washing; high values mean tight binding
# Settings in all cases: protein: recombinant; tags: N-terminal GST; dsDNA, one strand shown
# [1] = biological target: T1, ELK4 (Homo sapiens, UniProt P28324-2 1-405)
# T1 sequence: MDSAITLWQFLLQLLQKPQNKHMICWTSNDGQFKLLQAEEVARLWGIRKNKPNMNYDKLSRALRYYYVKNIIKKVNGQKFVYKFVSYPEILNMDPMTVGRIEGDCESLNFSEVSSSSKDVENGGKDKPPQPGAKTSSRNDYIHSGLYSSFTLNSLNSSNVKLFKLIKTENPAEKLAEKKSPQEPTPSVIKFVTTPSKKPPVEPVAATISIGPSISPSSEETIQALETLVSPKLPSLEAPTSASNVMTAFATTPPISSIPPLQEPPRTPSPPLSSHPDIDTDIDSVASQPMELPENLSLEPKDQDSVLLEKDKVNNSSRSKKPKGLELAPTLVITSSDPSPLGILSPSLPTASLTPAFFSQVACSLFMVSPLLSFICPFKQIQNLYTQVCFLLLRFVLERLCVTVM
# Method in brief: (§1)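 Sequencing on an Illumina NextSeq500 followed washing, crosslinking with 0.1% formaldehyde, proximity ligation (BsaI/T4 ligase, 1 h, 37 °C) and PCR amplification of pools that had been incubated for 30 min at room temperature with 200 nmole of a random double-stranded 16-mer DNA library in Tris/NaCl/DTT/glycerol buffer. Each pool held DNA-barcoded human transcription factors, expressed in yeast as GST fusions and captured on glutathione beads, plus a tag-only sample. Binding signal is a hexamer's read frequency for a factor divided by its frequency in the tag-only sample.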
# [2] = biological target: T2, ETV2 (Homo sapiens, UniProt O00321 1-342)
# T2 sequence: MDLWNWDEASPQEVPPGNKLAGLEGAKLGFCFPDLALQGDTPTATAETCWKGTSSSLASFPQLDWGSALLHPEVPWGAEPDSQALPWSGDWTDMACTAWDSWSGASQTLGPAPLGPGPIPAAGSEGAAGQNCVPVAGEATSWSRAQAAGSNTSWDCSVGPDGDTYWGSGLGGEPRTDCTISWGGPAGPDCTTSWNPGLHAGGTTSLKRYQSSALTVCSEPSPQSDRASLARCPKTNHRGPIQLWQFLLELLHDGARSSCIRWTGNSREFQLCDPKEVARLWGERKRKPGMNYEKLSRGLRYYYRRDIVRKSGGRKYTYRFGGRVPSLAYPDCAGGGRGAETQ
# Method in brief: as §1
# [3] = biological target: T3, ELF3 (Homo sapiens, UniProt P78545 1-371)
# T3 sequence: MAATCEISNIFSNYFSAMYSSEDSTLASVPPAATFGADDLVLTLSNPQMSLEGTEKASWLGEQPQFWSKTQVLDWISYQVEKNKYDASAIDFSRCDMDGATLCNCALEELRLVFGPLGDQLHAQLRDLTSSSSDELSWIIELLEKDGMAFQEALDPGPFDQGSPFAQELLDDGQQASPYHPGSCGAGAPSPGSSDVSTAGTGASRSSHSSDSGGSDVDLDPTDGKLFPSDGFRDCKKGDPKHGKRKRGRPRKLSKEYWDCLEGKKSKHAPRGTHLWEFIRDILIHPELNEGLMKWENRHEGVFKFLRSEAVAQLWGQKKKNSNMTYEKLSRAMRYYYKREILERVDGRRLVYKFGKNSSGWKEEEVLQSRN
# Method in brief: as §1
# [4] = biological target: ETV1 (Homo sapiens, UniProt P50549 1-477)
# Sequence of ETV1 (P50549 whole entry): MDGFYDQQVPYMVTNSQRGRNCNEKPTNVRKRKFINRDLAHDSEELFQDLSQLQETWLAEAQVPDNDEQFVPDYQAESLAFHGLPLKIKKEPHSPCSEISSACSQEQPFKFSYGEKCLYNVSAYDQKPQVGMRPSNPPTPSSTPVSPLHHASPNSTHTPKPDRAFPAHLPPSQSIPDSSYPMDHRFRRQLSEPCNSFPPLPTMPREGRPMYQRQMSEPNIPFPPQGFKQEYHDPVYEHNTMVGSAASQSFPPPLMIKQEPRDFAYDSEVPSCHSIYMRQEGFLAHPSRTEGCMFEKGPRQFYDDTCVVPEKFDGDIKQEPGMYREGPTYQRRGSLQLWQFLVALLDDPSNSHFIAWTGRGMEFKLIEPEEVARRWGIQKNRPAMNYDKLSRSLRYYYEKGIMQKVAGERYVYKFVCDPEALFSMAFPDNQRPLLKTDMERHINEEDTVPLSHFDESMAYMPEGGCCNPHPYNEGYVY
# Method in brief: as §1
# [5] = biological target: T4, ERF (Homo sapiens, UniProt P50548 1-548)
# T4 sequence: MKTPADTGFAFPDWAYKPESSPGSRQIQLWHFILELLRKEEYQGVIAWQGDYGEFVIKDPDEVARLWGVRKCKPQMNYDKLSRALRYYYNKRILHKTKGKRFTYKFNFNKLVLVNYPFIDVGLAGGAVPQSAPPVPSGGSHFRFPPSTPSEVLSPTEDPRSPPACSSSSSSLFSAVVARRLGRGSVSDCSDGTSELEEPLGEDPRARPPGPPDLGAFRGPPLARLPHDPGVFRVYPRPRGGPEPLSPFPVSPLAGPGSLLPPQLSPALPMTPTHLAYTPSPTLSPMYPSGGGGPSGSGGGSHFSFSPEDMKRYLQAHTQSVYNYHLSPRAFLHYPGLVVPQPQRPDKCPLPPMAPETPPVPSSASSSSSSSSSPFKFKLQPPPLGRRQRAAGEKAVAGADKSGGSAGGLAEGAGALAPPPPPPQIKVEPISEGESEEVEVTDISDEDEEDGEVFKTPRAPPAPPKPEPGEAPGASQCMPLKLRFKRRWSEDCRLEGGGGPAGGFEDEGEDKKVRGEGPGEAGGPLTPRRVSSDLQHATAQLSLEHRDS
# Method in brief: as §1
# [6] = biological target: T5, ETV3L (Homo sapiens, UniProt Q6ZN32 1-361)
# T5 sequence: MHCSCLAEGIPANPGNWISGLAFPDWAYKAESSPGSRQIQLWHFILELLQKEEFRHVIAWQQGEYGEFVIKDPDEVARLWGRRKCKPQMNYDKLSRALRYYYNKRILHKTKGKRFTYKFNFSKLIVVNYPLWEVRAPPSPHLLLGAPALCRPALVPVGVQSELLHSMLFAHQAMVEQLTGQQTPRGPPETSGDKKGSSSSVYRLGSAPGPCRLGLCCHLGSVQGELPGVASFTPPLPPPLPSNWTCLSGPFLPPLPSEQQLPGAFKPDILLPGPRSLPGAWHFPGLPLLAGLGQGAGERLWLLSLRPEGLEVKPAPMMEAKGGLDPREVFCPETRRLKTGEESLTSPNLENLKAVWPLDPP
# Method in brief: as §1
# [7] = biological target: T6, ETS2 (Homo sapiens, UniProt P15036 1-469)
# T6 sequence: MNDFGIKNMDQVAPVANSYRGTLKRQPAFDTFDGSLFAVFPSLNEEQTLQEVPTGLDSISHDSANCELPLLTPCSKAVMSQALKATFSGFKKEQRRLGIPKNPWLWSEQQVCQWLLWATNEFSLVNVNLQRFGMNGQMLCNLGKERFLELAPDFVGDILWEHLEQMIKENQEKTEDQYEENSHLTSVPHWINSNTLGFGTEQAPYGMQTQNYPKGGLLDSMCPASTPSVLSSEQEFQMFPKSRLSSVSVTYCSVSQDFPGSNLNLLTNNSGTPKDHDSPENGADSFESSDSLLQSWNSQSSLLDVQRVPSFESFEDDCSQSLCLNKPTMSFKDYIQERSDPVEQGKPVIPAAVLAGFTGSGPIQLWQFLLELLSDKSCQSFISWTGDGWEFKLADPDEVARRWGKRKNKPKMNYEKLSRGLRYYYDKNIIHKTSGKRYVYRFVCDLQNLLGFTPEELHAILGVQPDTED
# Method in brief: as §1
# [8] = biological target: T7, SPDEF (Homo sapiens, UniProt O95238 1-335)
# T7 sequence: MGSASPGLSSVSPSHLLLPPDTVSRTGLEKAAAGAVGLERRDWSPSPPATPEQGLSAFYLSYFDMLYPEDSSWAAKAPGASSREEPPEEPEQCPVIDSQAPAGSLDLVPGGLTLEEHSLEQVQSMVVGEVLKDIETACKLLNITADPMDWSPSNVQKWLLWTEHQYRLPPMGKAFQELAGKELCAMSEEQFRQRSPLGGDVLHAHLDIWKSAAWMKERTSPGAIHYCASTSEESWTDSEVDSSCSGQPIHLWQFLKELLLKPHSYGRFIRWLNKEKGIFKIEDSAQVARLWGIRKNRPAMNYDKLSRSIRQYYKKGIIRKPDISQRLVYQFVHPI
# Method in brief: as §1
# [9] = biological target: T8, ETV7 (Homo sapiens, UniProt Q9Y603 1-341)
# T8 sequence: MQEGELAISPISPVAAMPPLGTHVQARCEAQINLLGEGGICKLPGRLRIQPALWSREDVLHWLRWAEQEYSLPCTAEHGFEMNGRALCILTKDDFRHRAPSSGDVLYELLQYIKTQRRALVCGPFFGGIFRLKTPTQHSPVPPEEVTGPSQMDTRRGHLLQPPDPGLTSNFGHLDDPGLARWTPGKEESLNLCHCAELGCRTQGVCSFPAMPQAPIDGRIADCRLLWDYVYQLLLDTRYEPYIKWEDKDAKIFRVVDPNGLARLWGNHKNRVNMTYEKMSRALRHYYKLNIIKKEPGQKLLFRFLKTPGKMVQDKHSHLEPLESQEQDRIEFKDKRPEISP
# Method in brief: as §1
# [10] = biological target: T9, ELF5 (Homo sapiens, UniProt Q9UKW6-2 1-255)
# T9 sequence: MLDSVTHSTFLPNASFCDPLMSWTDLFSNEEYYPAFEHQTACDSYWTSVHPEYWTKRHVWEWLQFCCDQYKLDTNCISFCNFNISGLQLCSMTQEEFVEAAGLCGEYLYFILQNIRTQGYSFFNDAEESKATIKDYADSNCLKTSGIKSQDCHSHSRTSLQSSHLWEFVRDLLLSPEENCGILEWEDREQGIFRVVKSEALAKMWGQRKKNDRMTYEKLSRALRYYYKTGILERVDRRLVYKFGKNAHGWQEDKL
# Method in brief: as §1
# [11] = biological target: T10, ETV3 (Homo sapiens, UniProt P41162-2 1-143)
# T10 sequence: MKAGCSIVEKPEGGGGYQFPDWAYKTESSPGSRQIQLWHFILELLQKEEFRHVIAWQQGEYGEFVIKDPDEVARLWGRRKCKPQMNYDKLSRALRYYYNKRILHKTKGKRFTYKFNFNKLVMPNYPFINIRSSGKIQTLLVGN
# Method in brief: as §1
# [12] = biological target: ETV6 (Homo sapiens, UniProt P41212 1-452)
# Sequence of ETV6 (P41212 whole entry): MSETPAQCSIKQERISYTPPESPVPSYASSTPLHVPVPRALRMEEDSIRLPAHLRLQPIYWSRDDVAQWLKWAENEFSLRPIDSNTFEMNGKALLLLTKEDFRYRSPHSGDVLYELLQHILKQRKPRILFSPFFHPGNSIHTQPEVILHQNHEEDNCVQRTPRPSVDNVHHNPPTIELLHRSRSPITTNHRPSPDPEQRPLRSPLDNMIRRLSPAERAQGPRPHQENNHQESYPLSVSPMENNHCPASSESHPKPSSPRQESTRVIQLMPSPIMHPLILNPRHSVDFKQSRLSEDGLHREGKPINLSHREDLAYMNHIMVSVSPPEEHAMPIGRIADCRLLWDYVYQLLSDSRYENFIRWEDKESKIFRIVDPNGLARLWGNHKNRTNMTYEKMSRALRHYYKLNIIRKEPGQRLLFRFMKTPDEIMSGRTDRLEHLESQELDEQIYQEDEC
# Method in brief: as §1
sequence,measurement,setting,value
ACCCCT,binding signal,[1],"1.28 fold enrichment (6-mer frequency, TF over GST control)"
same,binding signal,[2],"1.17 fold enrichment (6-mer frequency, TF over GST control)"
same,binding signal,[3],"1.09 fold enrichment (6-mer frequency, TF over GST control)"
same,binding signal,[4],"1.21 fold enrichment (6-mer frequency, TF over GST control)"
same,binding signal,[5],"1.06 fold enrichment (6-mer frequency, TF over GST control)"
same,binding signal,[6],"1.05 fold enrichment (6-mer frequency, TF over GST control)"
same,binding signal,[7],"1.08 fold enrichment (6-mer frequency, TF over GST control)"
same,binding signal,[8],"1.16 fold enrichment (6-mer frequency, TF over GST control)"
same,binding signal,[9],"1 fold enrichment (6-mer frequency, TF over GST control)"
same,binding signal,[10],"1 fold enrichment (6-mer frequency, TF over GST control)"
same,binding signal,[11],"1.03 fold enrichment (6-mer frequency, TF over GST control)"
same,binding signal,[12],"1.16 fold enrichment (6-mer frequency, TF over GST control)"
